This test deals with Caenorhabditis elegans L1 (N2). Nature of the test: survival and reproduction score of C. elegans L1 (0: 0-10 living worms, 1: 11-20, 2: 21-50, 3: >50, 4: overgrown) (score 0-4); higher = more worms, less nematicidal, active = 1 or less; extreme values may be limits of the assay. Conditions: 60 µM; 6 days; temperature: 20 °C. Put shortly:
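After compound was pinned to 60 µM final (0.6% v/v DMSO) into wells with roughly 20 synchronized C. elegans N2 L1s and E. coli HB101 in liquid NGM, the sealed 96-well plates were shaken at 200 rpm for 6 days at 20 °C. Under a dissection microscope, survival and reproduction were graded ordinally by living worms per well. A grade of 0 stood for 0–10 worms and 4 for overgrown, starved wells; two biological replicates were averaged.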
Turning to `c1cc(-c2noc(C34CC5CC(CC(C5)C3)C4)n2)ccn1`, the “survival and reproduction score” value was 4 (inactive).
The figure for `Clc1ccc(-c2nc(-c3ccc4c(c3)OCO4)no2)cc1` is 4 (inactive); for `Cc1ccc(C(=O)CSc2nnc(-c3ccco3)o2)o1` it is 4 (inactive).
The figure for `COc1ccc(-c2noc(COc3ccc(Br)c(C)c3)n2)cc1` is 4 (inactive); for `COc1cccc(-c2noc(COc3ccc4ccccc4c3)n2)c1` it is 4 (inactive); for `Cc1ccc(SC(C)c2nc(-c3cccnc3)no2)cc1` (stereo not drawn) it is 4 (inactive).
The figure for `Cc1ccc(-c2nc(-c3ccccc3)no2)cc1Cl` is 3 (inactive).
Consider `Cc1ccc(OCc2nc(-c3ccc(Cl)cc3)no2)cc1C`, for which the “survival and reproduction score” value was 4 (inactive).
The figure for `Cc1ccc(-c2noc(COc3ccc(Cl)c(C)c3)n2)cc1` is 4 (inactive); for `COc1nc2ccc(C)cc2cc1-c1noc(-c2ccncc2)n1` it is 4 (inactive); for `Cc1ccc(OCc2nc(-c3ccncc3)no2)c(Br)c1` it is 3.5 (inactive).
As for `COc1ccc(C(=O)Nc2ccc(-c3nnc(SCc4ccccc4)o3)cc2)cc1`, the figure is 4 (inactive).
The figure for `Clc1ccc(-c2nc(-c3ccncc3)no2)cc1Cl` is 4 (inactive).
In the case of `N#Cc1ccc(OCc2nc(-c3ccc(Br)o3)no2)cc1`, the “survival and reproduction score” value was 4 (inactive).
The figure for `c1csc(-c2nnc(-c3cccs3)o2)c1` is 2 (inactive); for `Cc1ccccc1CSc1nnc(-c2ccccc2Cl)o1` it is 4 (inactive); for `CCOc1ccccc1NC(=O)CSc1nnc(-c2ccco2)o1` it is 4 (inactive).
As for `COc1ccccc1-c1nnc(SCC(=O)OCc2ccccc2)o1`, the figure is 4 (inactive); as for `CC(C)Oc1ccc(-c2nc(-c3ccncc3)no2)cc1`, 0 (active).
The figure for `FC(F)(F)c1cccc(-c2noc(-c3cccnc3)n2)c1` is 1 (active); for `Cc1ccc(-c2nnc(SCC(=O)Nc3cc(C)ccc3C)o2)cc1` it is 4 (inactive); for `Clc1cc(Br)ccc1OCc1nc(-c2cccnc2)no1` it is 4 (inactive).
For the molecule `COc1cccc(-c2noc(COc3ccc(C)cc3)n2)c1`, the “survival and reproduction score” value was 4 (inactive).
The figure for `CCOc1nc(C)ccc1-c1noc(-c2cccc(C)c2)n1` is 4 (inactive); for `O=C(CSc1nnc(-c2ccncc2)o1)Nc1cc(C(F)(F)F)ccc1Cl` it is 4 (inactive).
The figure for `Cc1ccc(-c2nc(-c3ccccc3Cl)no2)cc1` is 4 (inactive); for `Cc1ccc(OCc2nc(-c3ccc(Cl)cc3)no2)cc1` it is 4 (inactive); for `N#Cc1cccc(CSc2nnc(-c3ccncc3)o2)c1` it is 4 (inactive).
The figure for `CCOc1nc(-c2ccc(C)cc2)ccc1-c1noc(-c2ccco2)n1` is 4 (inactive); for `O=C(CSc1nnc(-c2cccc(Cl)c2)o1)N1CCCCC1` it is 4 (inactive); for `O=C(Nc1cccnc1)c1ccccc1-c1nc(-c2ccc(Cl)cc2)no1` it is 4 (inactive).
As for `Cc1cc(OCc2nc(-c3ccncc3)no2)ccc1Br`, the “survival and reproduction score” value is 4 (inactive).
As for `N#Cc1ccccc1CSc1nnc(-c2ccccc2)o1`, the figure is 4 (inactive).
As for `COc1ccccc1OCc1nc(-c2ccccc2)no1`, the “survival and reproduction score” value is 4 (inactive).
Turning to `CCOc1ccc(-c2nc(-c3ccc(C)cc3)no2)cc1`, the “survival and reproduction score” value was 0 (active).
The figure for `O=C(CSc1nnc(-c2ccco2)o1)Nc1cc(Cl)ccc1Cl` is 4 (inactive); for `CC(Sc1nnc(-c2ccc(C(C)(C)C)cc2)o1)C(=O)Nc1nccs1` (stereo not drawn) it is 4 (inactive).
As for `Fc1cccc(-c2nc(-c3cccnc3)no2)c1`, the figure is 0 (active).

Source of the values: the supplement of paper PMC11219838.
